Measured potencies and affinities stand elsewhere. Results filed as inconclusive are left out. Active and inactive are the calls of the source.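 Rule for the calls, unless noted: active = a dose-response fit showing signal loss, with half-maximal concentration no higher than twice the top tested dose; inconclusive = flat fit between 30% and 70% signal loss, or poor fit; inactive = the rest.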
Tests used:
[1] = Cryptococcus neoformans growth inhibition, dose response, Alamar Blue, cherry-picks (AID 686998;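 active = falling signal with fitted half-maximal potency no higher than twice the top valid tested dose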)
[2] = inducers of Cryptococcus neoformans cell lysis, dose response, AK release luminescence, cherry-picks (AID 687000;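 active = fitted dose curve reaches 40% lysis signal rise at or below the highest valid concentration tested for that sample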;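 note: luminescent detection of adenylate kinase leaking from lysed yeast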)
[3] = HepG2 cell cytotoxicity, dose response, cytotoxicity control, cherry-picks, set 2 (AID 687002)
[4] = HeLa cell cytotoxicity, dose response, cytotoxicity control, ATP luminescence, cherry-pick samples (AID 687004;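 active = a fitted half-maximal concentration no higher than twice the top valid tested dose, with signal falling as cells die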)

Measured: outcome

CC1=C(C(=O)OCc2ccccc2)C(c2ccccc2)NC(=O)N1 (stereo not given)
inactive: [1] | [2] | [3] | [4]

O=C(c1ccco1)N1N=C(c2cccs2)CC1c1ccccc1O (stereo not given)
inactive: [1] | [2] | [3] | [4]

CCNC(=O)COc1cccc(C(=O)NCc2ccccc2)c1
inactive: [1] | [2] | [3] | [4]

Cc1noc(C)c1S(=O)(=O)N(C)C[C@@H]1OCCCC[C@@H](C)Oc2ccc(NC(=O)CCCCCC(=O)Nc3ccccc3N)cc2C(=O)N([C@H](C)CO)C[C@@H]1C
inactive: [1] | [2] | [3] | [4]

O=C(C[C@H]1CC[C@H]2[C@@H](COC[C@@H](O)CN2C(=O)c2ccc(F)cc2)O1)N1CCOCC1
inactive: [1] | [2] | [3] | [4]

CO[C@H]1CC[C@@H]2CCOc3c(C#N)cccc3C(=O)N(C)C[C@H](OC)[C@@H](C)C(=O)N(C)C[C@@H]1O2
inactive: [1] | [2] | [3] | [4]

C[C@H]1CN([C@@H](C)CO)C(=O)c2cc(NS(=O)(=O)c3ccc(F)cc3)ccc2O[C@@H]1CN(C)S(=O)(=O)c1ccccc1
inactive: [1] | [2] | [3] | [4]

C[C@H]1CN([C@@H](C)CO)C(=O)Cc2cc(NC(=O)Nc3cccc4ccccc34)ccc2O[C@H]1CN(C)S(=O)(=O)c1cccs1
inactive: [1] | [2] | [3] | [4]

O=C1CCC(C(=O)Nc2ccccc2)N1 (stereo not given)
inactive: [1] | [2] | [3] | [4]

COCCNC(=O)C[C@@H]1CC[C@@H]2[C@H](COC[C@@H](O)CN2S(=O)(=O)c2ccccc2C)O1
inactive: [1] | [2] | [3] | [4]

O=C(Nc1ccc(Cl)c([N+](=O)[O-])c1)c1ccco1
inactive: [1] | [2] | [3] | [4]

O=C1CCC(C(=O)Nc2ccc(Cl)cc2)N1 (stereo not given)
inactive: [1] | [2] | [3] | [4]

Cc1noc(C)c1NC(=O)N(C)C[C@@H]1Oc2ccc(NC(=O)C3CC3)cc2CC(=O)N([C@H](C)CO)C[C@@H]1C
inactive: [1] | [2] | [3] | [4]

Cc1ccccc1-n1ncc2c(SCC(=O)NC3CCCC3)ncnc21
inactive: [1] | [2] | [3] | [4]

CCS(=O)(=O)NCC[C@H]1CC[C@H](NS(=O)(=O)c2cccc(F)c2)[C@H](CO)O1
inactive: [1] | [2] | [3] | [4]

CO[C@H]1CN(C)C(=O)c2cc(NC(=O)c3ccc4c(c3)OCO4)ccc2OC[C@@H](C)N(CC2CC2)C[C@H]1C
inactive: [1] | [2] | [3] | [4]

O=C(NC1CCCCC1)N[C@H]1C=C[C@@H](CC(=O)N2CCOCC2)O[C@H]1CO
inactive: [1] | [2] | [3] | [4]

CCCC(=O)N1CCCC1(C)C(=O)Nc1ccc(C)c(C)c1 (stereo not given)
inactive: [1] | [2] | [3] | [4]

CCCNC(=O)Nc1ccc2c(c1)C(=O)N(C)C[C@@H](OC)[C@@H](C)CN(C(=O)CC)[C@H](C)CO2
inactive: [1] | [2] | [3] | [4]

CC=Cc1ccc2n(c1=O)C[C@@H]1[C@@H](CO)[C@H](C(=O)N3CCCCC3)N(Cc3ccccc3)[C@H]21 (mixture of isomers)
inactive: [1] | [2] | [3] | [4]

CC(C)c1ccc(S(=O)(=O)N2CCN(CC(=O)Nc3ccc4c(c3)OCO4)CC2)cc1
inactive: [1] | [2] | [3] | [4]

Cc1cc(C)c(NC(=O)C2CCCN2CCO)c(C)c1 (stereo not given)
inactive: [1] | [2] | [3] | [4]

COc1ccc(CNC(=O)COc2ccc(OC)cc2)cc1
inactive: [1] | [2] | [3] | [4]

C[C@@H]1CN([C@@H](C)CO)C(=O)c2cc(-c3cncnc3)cnc2O[C@H]1CN(C)C(=O)Cc1ccccc1
inactive: [1] | [2] | [3] | [4]

Cc1noc(C)c1NC(=O)N(C)C[C@H]1Oc2ccc(NS(=O)(=O)c3cn(C)cn3)cc2CC(=O)N([C@H](C)CO)C[C@H]1C
inactive: [1] | [2] | [3] | [4]

CO[C@H]1CN(C)C(=O)c2cc(NC(=O)c3ccccc3F)ccc2OC[C@H](C)N(C(C)=O)C[C@H]1C
inactive: [1] | [2] | [3] | [4]

O=C([C@@H]1[C@@H](CO)[C@@H]2Cn3c(cccc3=O)[C@@H]2N1CCC(F)(F)F)N1CCCCC1
inactive: [1] | [2] | [3] | [4]

CCC(=O)N1CCN(c2ccccc2NC(=S)NC(=O)c2cccc([N+](=O)[O-])c2)CC1
inactive: [1] | [2] | [3] | [4]

C[C@@H]1CCCCO[C@H](CN(C)C(=O)c2ccccc2)[C@@H](C)CN([C@@H](C)CO)C(=O)c2cc(NC(=O)c3ccccc3)ccc2O1
inactive: [1] | [2] | [3] | [4]

O=C(NCC[C@H]1CC[C@@H](NS(=O)(=O)c2ccc(F)cc2)[C@H](CO)O1)c1ccc2c(c1)OCO2
inactive: [1] | [2] | [3] | [4]

C[C@H](CO)N1C[C@H](C)[C@@H](CN(C)S(=O)(=O)c2ccccc2)Oc2c(NC(=O)Nc3cccc4ccccc34)cccc2C1=O
inactive: [1] | [2] | [3] | [4]

COc1ccc(C#Cc2cnc3c(c2)C(=O)N([C@@H](C)CO)C[C@H](C)[C@@H](CN(C)C(=O)CC2CC2)O3)cc1
inactive: [1] | [2] | [3] | [4]

CCn1cc(C(=O)N(C)c2ccc(OC)cc2OC)c2cc(OC)c(OC)cc2c1=O
inactive: [1] | [2] | [3] | [4]

O=C(C[C@@H]1CC[C@H]2[C@@H](COC[C@H](O)CN2Cc2cccc(C(F)(F)F)c2)O1)NCc1ccccc1
inactive: [1] | [2] | [3] | [4]

Cc1ccc(S(=O)(=O)Nc2ccc3c(c2)C(=O)N([C@@H](C)CO)C[C@H](C)[C@H](CN(C)S(=O)(=O)c2ccc(Cl)cc2)OCCCC[C@@H](C)O3)cc1
inactive: [1] | [2] | [3] | [4]

CCCNC(=O)N(C)C[C@@H]1Oc2ncc(C#CC3CCCCC3)cc2C(=O)N([C@H](C)CO)C[C@@H]1C
inactive: [1] | [2] | [3] | [4]

CCNC(=O)C[C@@H]1CC[C@H]2[C@@H](COC[C@@H](O)CN2S(=O)(=O)c2ccccc2F)O1
inactive: [1] | [2] | [3] | [4]

Cc1ccc(NC(=O)C2(C)CCN2C(=O)CCC2CCCC2)cc1C (stereo not given)
inactive: [1] | [2] | [3] | [4]

COc1ccccc1NC(=O)N[C@@H]1CC[C@@H](CCn2cc(C3(O)CCCC3)nn2)O[C@H]1CO
inactive: [1] | [2] | [3] | [4]

CCCC(=O)Nc1ccc2c(c1)OC[C@@H](C)N(Cc1cncnc1)C[C@@H](C)[C@@H](OC)CN(C)C2=O
inactive: [1] | [2] | [3] | [4]

CO[C@@H]1CC[C@@H]2CCOc3c(C#N)cccc3C(=O)N(C)C[C@H](c3ccccc3)CC(=O)N(C)C[C@@H]1O2
inactive: [1] | [2] | [3] | [4]

CO[C@H]1CN(C)C(=O)c2cc(NS(=O)(=O)CC(F)(F)F)ccc2OC[C@H](C)N(Cc2cccnc2)C[C@@H]1C
inactive: [1] | [2] | [3] | [4]

CC(=O)NC[C@@H]1[C@@H](c2ccc(C3=CCCC3)cc2)[C@@H](CO)N1C(=O)NC(C)C
inactive: [1] | [2] | [3] | [4]

C[C@@H]1CCCCO[C@@H](CN(C)S(=O)(=O)c2ccccc2)[C@H](C)CN([C@@H](C)CO)C(=O)c2cc(NC(=O)Nc3ccc(F)cc3)ccc2O1
inactive: [1] | [2] | [3] | [4]

O=C(C[C@H]1CC[C@H]2[C@@H](COC[C@@H](O)CN2C(=O)Nc2ccc(Cl)cc2)O1)N1CCCCC1
inactive: [1] | [2] | [3] | [4]

O=C(Cc1cccs1)N1CCN(c2ccc([N+](=O)[O-])cc2)CC1
inactive: [1] | [2] | [3] | [4]

Cc1cc(C(=O)NC(=S)Nc2ccccc2N2CCCC2)ccc1[N+](=O)[O-]
inactive: [1] | [2] | [3] | [4]

Cc1nnc(NC(=O)CSc2ncnc3c2cnn3-c2ccccc2C)s1
inactive: [1] | [2] | [3] | [4]

CO[C@H](CN(C)Cc1ccc2c(c1)OCO2)[C@@H](C)CN(C(=O)c1ccccc1)[C@@H](C)CO
inactive: [1] | [2] | [3] | [4]

O=C(c1cccc(F)c1)N1CCCCN2[C@@H](CO)[C@H](c3ccc(-c4ccncc4)cc3)[C@@H]2C1
inactive: [1] | [2] | [3] | [4]

C[C@H](NC(=O)C[C@@H]1CC[C@@H]2[C@H](COC[C@@H](O)CN2C(=O)Nc2cccc(F)c2)O1)c1ccccc1
inactive: [1] | [2] | [3] | [4]

CC(C)NC(=O)N[C@H]1CC[C@@H](CCNC(=O)C2CC2)O[C@@H]1CO
inactive: [1] | [2] | [3] | [4]

O=C([C@H]1[C@H](CO)[C@H]2Cn3c(cccc3=O)[C@@H]1N2Cc1cccc(Cl)c1)N1CCOCC1
inactive: [1] | [2] | [3] | [4]

CC(C)(C)C(=O)N1CCCC1C(=O)Nc1ccccc1 (stereo not given)
inactive: [1] | [2] | [3] | [4]

COc1ccc(NC(=O)Nc2ccc3c(c2)C(=O)N([C@@H](C)CO)C[C@@H](C)[C@H](CN(C)C(=O)Cc2ccccc2)OCCCC[C@H](C)O3)cc1
inactive: [1] | [2] | [3] | [4]
